# HepG2 tox – qHTS for Inhibitors of TGF-b: Cytotox Counterscreen. HepG2 CAGA-GFP viability, ATP luminescence, 18 h. Potency, µM (series often up to 46.1 µM), for the others: top-dose activity change, negative = cytotoxicity, actives largely listed as cytotoxic. 410,000 tested, 0.76% active; note: potency is the fitted concentration of half-maximal effect
#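 CellTiter-Glo luminescence gave cytotoxicity after 18 hours at 37 degrees C. The cells were HepG2 CAGA-GFP in 1% FBS DMEM, stimulated with 500 pg/mL TGF-beta after compound addition. %Activity was normalised to no-cell wells (complete cell-killing) and DMSO (no toxicity), and curves were fitted and classified.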
# TDP1 inh – qHTS Assay for Inhibitors of Tyrosyl-DNA Phosphodiesterase (TDP1) | Tyrosyl-DNA phosphodiesterase 1 (Homo sapiens), Q9NUW8 | recombinant TDP1, AlphaScreen DNA substrate cleavage | Potency, µM (titrated, usually from 130 µM), without a hit: top-dose activity change, negative = inhibition, hits mostly inhibitors | 350,000 tested, 0.28% active | AID 485290, 2010; note: potency is the fitted concentration of half-maximal effect; % is set by controls: 0 for no effect and ±100 for the full control effect; nearly all actives have a fitted effect of over 40% in size
# Target sequence (Q9NUW8 whole entry, looked up): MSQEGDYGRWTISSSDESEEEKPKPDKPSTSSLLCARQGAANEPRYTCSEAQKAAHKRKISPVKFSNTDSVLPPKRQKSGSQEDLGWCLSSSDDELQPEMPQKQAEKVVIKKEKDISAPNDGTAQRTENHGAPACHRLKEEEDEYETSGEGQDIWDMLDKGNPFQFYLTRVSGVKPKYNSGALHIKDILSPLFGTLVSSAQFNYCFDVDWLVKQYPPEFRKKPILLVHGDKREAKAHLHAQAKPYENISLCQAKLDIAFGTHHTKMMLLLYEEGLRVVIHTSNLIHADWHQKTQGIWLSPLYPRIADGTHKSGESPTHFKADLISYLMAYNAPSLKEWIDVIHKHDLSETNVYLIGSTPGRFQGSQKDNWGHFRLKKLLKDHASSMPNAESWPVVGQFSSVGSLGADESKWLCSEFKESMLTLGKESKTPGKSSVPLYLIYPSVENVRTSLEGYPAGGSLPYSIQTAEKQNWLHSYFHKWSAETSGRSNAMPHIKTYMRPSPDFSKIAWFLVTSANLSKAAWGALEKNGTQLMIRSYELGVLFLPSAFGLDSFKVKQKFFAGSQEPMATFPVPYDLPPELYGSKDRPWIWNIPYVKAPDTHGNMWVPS
#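 Steps: enzyme plus compound, 15 min RT; add biotin/phosphotyrosine-FITC oligonucleotide (15 nM final), react 5 min; add donor/acceptor beads (10 ug/ml final), 10 min; read AlphaScreen. Tdp1 at 1 nM final.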
# DT40 TDP1 no CPT – qHTS for Inhibitors of human tyrosyl-DNA phosphodiesterase 1 (TDP1): qHTS in cells in absence of CPT | DT40 Tdp1-/- hTDP1 cells, no CPT, ATP luminescence, 48 h | 420,000 tested, 15% active | Potency, µM (titrated, usually from 46.2 µM), inactives show at the highest dose activity change, negative = growth inhibition, hits mostly inhibitors; note: potency is the fitted concentration of half-maximal effect; % is set by controls: 0 for no effect and ±100 for the full control effect; nearly all actives have a fitted effect of over 55% in size
#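 A cellular qHTS used chicken DT40 cells lacking endogenous Tdp1 but carrying stably transfected human TDP1. Compounds were applied without camptothecin, and cell growth kinetics were judged by ATP-dependent luminescence after ≥48 hr.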
# DT40 TDP1 CPT – qHTS for Inhibitors of human tyrosyl-DNA phosphodiesterase 1 (TDP1): qHTS in cells in presence of CPT | chicken DT40 Tdp1-/-;hTDP1 cells + 20 nM CPT, ATP luminescence, 48 h | Potency, µM (titrated, usually from 46.2 µM), without a hit: top-dose activity change, negative = growth inhibition, actives largely listed as inhibitors | 420,000 tested, 12% active; note: potency is the fitted concentration of half-maximal effect; % is set by controls: 0 for no effect and ±100 for the full control effect; nearly all actives have a fitted effect of over 55% in size
#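 Chicken DT40 Tdp1-/- cells complemented with human TDP1, 400 cells/well, exposed to compounds plus 20 nM camptothecin for at least 48 h at 37 C; viability read as ATP content by CellTiter-Glo luminescence.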
# IL1B secr inh – qHTS for Inhibitors of Inflammasome Signaling: IL-1-beta AlphaLISA Primary Screen | THP-1 LPS/ATP IL-1B secretion, AlphaLISA, 16 h; hits give low values | activity change, % at 57.5 µM | 360,000 tested, 4.7% active | AID 743279, 2014; in the data active = activity change below about -50%; inconclusive = mostly about -30% to -49%; note: % is set by controls: 0 for no effect and ±100 for the full control effect
#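 Secreted IL-1B measured by AlphaLISA bead assay after 16 h compound exposure of THP-1 cells; compounds (final up to 57.5 uM) added 1 h before LPS (250 ng/mL) and ATP (1.25 mM) stimulation; lower signal means less secretion.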
# TGFb inhibitor – qHTS for Inhibitors of TGF-b. HepG2 CAGA-GFP TGF-b/SMAD3 reporter, GFP fluorescence, 18 h; TGF-beta stimulated, 500 pg/mL final. Potency, µM (doses to about 46.1 µM), for inactives: at the highest dose activity, negative = inhibition, actives largely listed as inhibitors. 410,000 tested, 1.2% active; note: potency is the fitted concentration of half-maximal effect; % is set by controls: 0 for no effect and ±100 for the full control effect; nearly all actives have a fitted effect of over 65% in size
#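 Cell-based qHTS in HEPG2 carrying a CAGA-GFP Smad reporter; compounds added before 500 pg/mL final TGF-beta, 18 h incubation at 37 degrees C, GFP fluorescence quantified per cell by imaging cytometry.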
# * hit, by the source's call; ? = inconclusive; . = no result given; ! = not confirmed by another sample; [ ] = another dose, or the depositor's remark. Shown are actives, neighbours in structure and some others; about 18% of the full set was active somewhere. Unless noted, calls come from the whole dose curve; as a rule, active = well fitted curve in the direction sought with a large enough effect; inconclusive = small, poorly fitted or top-dose-only effect, or another doubt; inactive = no such curve, though single readings can be large; an effect the other way counts as inactive or inconclusive.
SMILES,HepG2 tox,TDP1 inh,DT40 TDP1 no CPT,DT40 TDP1 CPT,IL1B secr inh,TGFb inhibitor
COc1cccc(-c2nn(C)c3sc(C(=O)NCCc4ccc(Cl)cc4)cc23)c1,-27%,0%,?,?,.,-17%
COc1cc(-c2nc(C(=O)NC3CCN(Cc4ccccc4)CC3)cc3c2[nH]c2ccccc23)cc(OC)c1OC,-16%,.,13µM*,12µM*,-12,-39%
CCCCN1C(=O)C(NC(=O)c2ccc(C(C)(C)C)cc2)(C(F)(F)F)C(C(=O)OC)=C1C (stereo not drawn),-39%,7%,23µM*,?,.,-27%
O=C(CCS(=O)(=O)c1cc(Br)cc2c1N(C(=O)C1CC1)CC2)NCc1ccco1,-19%,0%,?,-23%,-20,-5%
O=C(c1cc(Br)ccc1O)N(Cc1ccco1)Cc1cccs1,-56%,5%,?,?,.,?
CCCn1c(=O)c2[nH]c(-c3ccc(S(=O)(=O)O)cc3)nc2n(CCC)c1=O,-8%,8%[56.1 µM],-5%,2%,-24,0%
CCNC(=O)C1(C)CCCN1Cc1c(F)cccc1F (stereo not drawn),-45%,.,16µM*,?,0,?
O=C(C1=C[C@@H](c2ccc(Br)cc2)C[C@@H](OCCCCO)O1)N1CCN(Cc2ccc3c(c2)OCO3)CC1,-25%,1%,?,?,?,-14%
CC(=O)Oc1ccc2c(=O)c(/C=N/c3cc(=O)[nH]c(=S)[nH]3)coc2c1,-25%,79µM*,-17%,-14%,57,-15%
O=C(c1cccc(Br)c1)N1CCN(c2cnn(-c3ccccc3)c(=O)c2Cl)CC1,-3%,-1%,16µM*,?,21,-15%
CN(C(=O)c1cccc(NC(=O)c2cccs2)c1)c1ccccc1,-3%,2%,-19%,-4%,?,-1%
Cc1cccc(Nc2nnc(-c3ccc(C)c(S(=O)(=O)N4CCCCC4)c3)c3ccccc23)c1,-12%,-2%[12.3 µM],?,?,.,-15%
CCCCCC(=O)Nc1cc(S(=O)(=O)N2CCOCC2)ccc1Oc1ccc(OCC)cc1,-35%,.,?,?,-3,0%
COc1ccc(NC(=O)COc2ccc(N(C)S(=O)(=O)c3ccc(C)cc3)cc2)cc1,-3%,-3%,?,?,?,-27%
OCC1OC(n2cnc3c(N4CCCCC4)ncnc32)C(O)C1O (stereo not drawn),-53%,.,-9%,-17%,0,?
CC1CC(C)CN(C(=O)C(C)N(C)CC(=O)Nc2ccc(Cl)cc2)C1 (stereo not drawn),-13%,-5%,15µM*,16µM*,0,?
O=C(CCNS(=O)(=O)c1ccccc1)NCCCSc1ccccc1,-8%,4%,18µM*,7.3µM*,13,-13%
CCOC(=O)c1cc2c(ccn2-c2ccc(F)cc2)n1CC(=O)N1CCN(C(=O)c2ccco2)CC1,3%,-7%,12µM*,?,0,2%
CCOc1cc(/C=C/c2ccc3cccc([N+](=O)[O-])c3n2)ccc1O,-35%,4%,18µM*,?,-30,13µM*
Cc1ccccc1Oc1ccc2c(c1)[C@@H]1C[C@H](N(C)C(=O)c3ccco3)[C@H]([C@H](C)O)C(=O)N1CC2,-8%,.,18µM*,?,0,-1%
COC(=O)c1ccc2nc(C)cc(Nc3ccc(O)cc3)c2c1,-20%,.,15µM*,21µM*,.,-14%
O=C1CC(c2ccccc2)Cc2[nH]c(=O)c(C(=O)Nc3ccc(F)cc3)cc21 (stereo not drawn),-31%,1%,5%,-2%,.,-3%
O=C(Nc1ccc(F)cc1)C(c1ccccc1OC(F)(F)F)N1CCN(C(=O)c2ccco2)CC1 (stereo not drawn),.,.,?,?,7,.
N#C/C(=C(/O)c1ccc(F)cc1)c1nc2ccccc2s1,-72%,1%,23µM*,18µM*,-26,?
CC(O)(c1cccnc1)c1nc(-c2cccc(C#N)c2)cs1 (stereo not drawn),-1%,.,15µM*,16µM*,11,3%
SMILES,HepG2 tox,TDP1 inh,DT40 TDP1 no CPT,DT40 TDP1 CPT,IL1B secr inh,TGFb inhibitor
COCCCN=C1NN=C(c2cc(C)n(-c3ccccc3F)c2C)CS1,-13%,9%,8.2µM*,16µM*,17,?
C=CCNC(=S)/N=c1/ccccn1CCC,-25%,4%,23µM*,?,33,?
CC(C)CC1C(=O)N(Cc2cn(CCC3OCCCO3)nn2)CCS(=O)(=O)N1Cc1ccc(-c2cccc(CO)c2)cc1 (stereo not drawn),-21%,.,?,-26%,-20,-1%
Clc1ccc(OCc2nn3c(-c4ccco4)nnc3s2)cc1,-11%,4%,18µM*,?,-17,-1%
O=C(c1ccccc1)N1c2ncnn2C2(CCCCC2)[C@@H]2CCCC[C@@H]21,-8%,8%,?,?,.,5%
CCOC1=C2CN(S(=O)(=O)c3ccc(C)cc3)C(c3ccc(C)cc3)CC2N(S(=O)(=O)c2ccc(C)cc2)C(c2ccccc2)C1 (stereo not drawn),.,.,-28%,?,16,.
Cc1cnc(C)c(-c2cc(F)cc3c2OC(CNC(=O)c2cc(Cl)ccc2F)C3)n1 (stereo not drawn),.,.,-9%,-3%,.,.
COc1ccccc1CNc1nc2cc(-c3sccc3C)sc2c(=O)n1C,-1%,.,16µM*,18µM*,-9,-7%
O=C1C=C(c2ccc(C(=O)O)cc2)C[C@@H](c2ccc3c(c2)OCO3)C1,-10%,-18%,-7%,-17%,16,-4%
COCCNC(=O)c1cnn2c(C(F)F)cc(-c3ccccc3)nc12,1%,3%,21µM*,?,2,3%
CN1CCN(C2=C(Cl)C(=O)c3ccccc3C2=O)CC1,10µM*,.,2.6µM*,2.3µM*,-104*,?
CCOC(=O)C1(CCOc2ccccc2)CCN(Cc2cc(OC)c3c(c2)OCO3)CC1,-33%,.,12µM*,21µM*,-61*,?
